# TGFb SMAD3 inh – TGF-b pathway inhibition. HepG2 CAGA-GFP TGF-b/SMAD3 reporter, GFP fluorescence, 18 h; TGF-beta stimulated, 500 pg/mL final. AID 588855. actives 1.2% (n = 410,000). Potency, µM (series often up to 46.1 µM), for inactives: at the highest dose activity, negative = inhibition, hits mostly inhibitors; further: on the % scale 0 is the no-effect control and ±100 the full control effect; nearly all actives have a fitted effect of over 65% in size
#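 GFP signal (ex488/em500-530) from TGF-beta-stimulated HEPG2 CAGA-GFP cells, 500 pg/mL final, 18 h at 37 degrees C in DMEM plus 1% FBS, normalized to unstimulated and DMSO-stimulated controls.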
# HepG2 tox-1 – counter-screen for TGF-b inhibitors: cytotoxicity in HepG2 cells | HepG2 CAGA-GFP viability, ATP luminescence, 18 h | Potency, µM (doses to about 46.1 µM), for the others: top-dose activity change, negative = cytotoxicity, most hits filed as cytotoxic | actives 0.76% (n = 410,000) | AID 588856
#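 HepG2 CAGA-GFP cells (1000/well, DMEM with 1% FBS) received compound, then TGF-beta at 500 pg/mL final, and were incubated 18 hours at 37 degrees C. Viability was read by CellTiter-Glo luminescence. Media-only wells were set as complete cell-killing and DMSO as no toxicity.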
# ATXN2 expr inh – ATXN2 expression inhibition. HEK-293 ATXN2-luciferase reporter, luminescence, 24 h. Potency, µM (doses to about 57 µM), for the others: at the highest dose activity change, negative = inhibition, usual class: inhibitors. actives 0.72% (n = 360,000). AID 1745845; further: on the % scale 0 is the no-effect control and ±100 the full control effect; nearly all actives have a fitted effect of over 55% in size
#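 ATXN2-luciferase reporter cells (luciferase flanked by upstream and downstream ATXN2 gene portions) were treated 24 h at 37 °C with compounds at up to 57 uM. SteadyGlo luminescence gave expression; GF-AFC fluorescence gave viability.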
# KB-V1 cytotox – kills drug-selected multidrug resistant KB-V1 cells; AID 1347076; KB-V1 MDR cells viability, CellTiter-Glo, 72 h; actives 3.4% (n = 400,000); Potency, µM (doses to about 46.1 µM), most hits filed as cytotoxic; further: on the % scale 0 is the no-effect control and ±100 the full control effect; nearly all actives have a fitted effect of over 60% in size
#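 Drug-selected KB-V1 cells, grown in DMEM lacking phenol red with 10% FBS, receive compound titrations; after three days at 37 degrees C, surviving cell ATP is quantified by CellTiter-Glo luminescence and responses normalized and curve-fitted.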
# ATXN viability – reduces viability in counter-screen for ATXN expression inhibitors. actives 0.49% (n = 400,000). Potency, µM (doses to about 56.7 µM), actives largely listed as cytotoxic. S2 cells (HEK-293 line with an ATXN2-luciferase reporter) viability, CellTiter-Fluor protease fluorescence, 24 h; further: nearly all actives have a fitted effect of over 40% in size
# KB-3-1 cytotox – kills parental KB-3-1 adenocarcinoma cells | AID 1347075 | Potency, µM (series often up to 46.1 µM), most hits filed as cytotoxic | KB-3-1 viability, CellTiter-Glo ATP luminescence, 72 h | actives 1.4% (n = 400,000); further: on the % scale 0 is the no-effect control and ±100 the full control effect; nearly all actives have a fitted effect of over 60% in size
#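 Screening of KB-3-1 cells (DMEM, 10% FBS, phenol-red free) ran from lowest to highest compound concentration; after 72 h at 37 °C viability was read luminescently and curves fitted.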
# TGFb CAGA inh – TGF-b pathway inhibition, cherry-pick retest | shares compounds with TGFb SMAD3 inh | HepG2 CAGA-GFP TGF-b reporter, GFP fluorescence, 18 h; cells stimulated with TGF-beta, 500 pg/mL | Potency, µM (doses to about 46.1 µM), inactives show at the highest dose activity, negative = inhibition, most hits filed as inhibitors | actives 63% (n = 1,600); further: on the % scale 0 is the no-effect control and ±100 the full control effect; nearly all actives have a fitted effect of over 65% in size
# HepG2 tox-2 – toxic to HepG2 cells in TGF-b counterscreen; HepG2 CAGA-GFP viability, ATP luminescence, 18 h; cells stimulated with TGF-beta, 500 pg/mL; Potency, µM (highest dose often 46.1 µM), for inactives: at the highest dose activity, negative = cytotoxicity, actives largely listed as inhibitors; actives 27% (n = 1,600); shares compounds with TGFb SMAD3 inh; further: on the % scale 0 is the no-effect control and ±100 the full control effect; nearly all actives have a fitted effect of over 70% in size
# CCL64 TGFb inh – orthogonal confirmation of TGF-b inhibitors in CCL64 cells | shares compounds with TGFb SMAD3 inh | actives 41% (n = 1,600) | CCL64 CAGA-GFP reporter, TGF-b stimulated, GFP fluorescence, 18 h | Potency, µM (top dose mostly 46.1 µM), without a hit: top-dose activity, negative = inhibition, actives largely listed as inhibitors; further: nearly all actives have a fitted effect of over 65% in size
# COP TGFb inh – blocks TGF-b signaling in HepG2 COP reporter. Potency, µM (top dose mostly 46.1 µM), for inactives: at the top dose activity, negative = inhibition, actives largely listed as inhibitors. HepG2 COP-GFP TGF-b reporter, GFP fluorescence, 18 h; cells stimulated by added recombinant TGF-beta. actives 3% (n = 1,600). shares compounds with TGFb SMAD3 inh; further: nearly all actives have a fitted effect of over 70% in size
# The depositor's hits bear a star; i = inactive; ? = inconclusive; nt = no result given; ! = not active in a repeat. The list is not random: actives were taken first. Their share in the collection is about 5.9%. The call rests on the fitted dose curve; in most records, active means well fitted curve in the direction sought with a large enough effect; inconclusive means small, poorly fitted or top-dose-only effect, or another doubt; inactive means no such curve, though single readings can be large; an effect the other way counts as inactive or inconclusive. Potency means the concentration at half of the fitted maximal effect.
SMILES,TGFb SMAD3 inh,HepG2 tox-1,ATXN2 expr inh,KB-V1 cytotox,ATXN viability,KB-3-1 cytotox,TGFb CAGA inh,HepG2 tox-2,CCL64 TGFb inh,COP TGFb inh
CC(C)C(NS(C)(=O)=O)c1nnc2n1CCN(Cc1ccc(Cl)cc1)CC2 (stereo not drawn),nt,nt,nt,nt,i,nt,nt,nt,nt,nt
NC(Cc1ccc(C(F)(F)F)cc1)c1csc(NC(=O)Nc2ccccc2Cc2ccccc2)n1 (stereo not drawn),3.2µM*,6.3µM*,?,?,nt,?,?,?,15µM*,?
CC1Cc2cc(S(=O)(=O)N3CCN(c4ccccc4F)CC3)ccc2N1C(=O)C1CCC1 (stereo not drawn),-13%,-15%,0%,i,i,i,nt,nt,nt,nt
COc1ccccc1N1CCN(C(=O)c2ccccc2SCC(=O)NCc2ccco2)CC1,-7%,-1%,-8%,?,i,i,nt,nt,nt,nt
Cc1ccc(NC(=O)CN(C)C(=O)c2cc(-c3ccccc3)nn2-c2ccccc2)cc1,11µM*,-1%,-3%,?,i,i,18µM*,-22%,16µM*,9%
COc1ccc(-c2[nH]c(-c3cc(OC)c4c(c3)OCO4)nc2-c2ccccc2)cc1,?,4%,-18%,i,i,i,13µM*,?,?,36%
Brc1cc(Br)c2ncnc(N3CCCCC3)c2c1,6.3µM*,-40%,-23%,?,i,8.2µM*,9.2µM*,4.1µM*,?,42%
CCc1nc2ccc(C(=O)N3CCN(c4cccc(C(F)(F)F)c4)CC3)cc2nc1CC,20µM*,-12%,-19%,i,i,?,?,-24%,?,16%
CC(C)(C)NC(=O)C[C@H]1C[C@H](C(=O)N2CCCCC2)[C@@]2(C)c3[nH]c4ccc(Cl)cc4c3CCN2C1=O,?,-28%,0%,i,?,i,?,-23%,-66%,28%
O=C(NC(c1ccccc1)c1ccc2ccccc2n1)C1CCN(CCOc2ccc(Cl)cc2)CC1 (stereo not drawn),7.1µM*,11µM*,28µM*,?,28µM*,?,6.5µM*,5.2µM*,3.7µM*,?
Cc1nn(-c2cccc(Cl)c2)c2nc(C(F)(F)F)[nH]c(=O)c12,11µM*,-21%,?,i,?,i,6.5µM*,8.2µM*,2.9µM*,36%
S=C(NCCc1ccccn1)Nc1cc(Cl)cc(Cl)c1,-23%,-3%,-25%,i,i,i,nt,nt,nt,nt
COc1ccc(NS(=O)(=O)c2cc(NC(=O)c3ccncc3)ccc2N2CCOCC2)cc1,-1%,8%,-6%,?,i,i,nt,nt,nt,nt
COc1cc(CN2C(=O)CC[C@@H]3CN(Cc4ccccn4)CC[C@@H]32)cc(OC)c1OC,nt,nt,nt,nt,i,nt,nt,nt,nt,nt
C(=C\c1ccccc1)/CN1CCN(C(c2cccs2)c2nnnn2Cc2ccccc2)CC1 (stereo not drawn),11µM*,-9%,?,?,?,?,16µM*,?,?,59%
C=CCn1c(C)nnc1SCC(=O)Nc1ccc2c(c1)OCCO2,7%,-17%,2%,nt,i,nt,nt,nt,nt,nt
CCOc1ccc(S(=O)(=O)N2CCN(c3nc(-c4ccccc4)nc4ccccc34)CC2)cc1OCC,-11%,-12%,nt,i,nt,i,nt,nt,nt,nt
CCOc1ccc(S(=O)(=O)N2CCN(CC(O)COc3cccc([N+](=O)[O-])c3)CC2)cc1 (stereo not drawn),?,-28%,-26%,?,i,i,?,-13%,?,19%
CC(=O)c1ccc2c(c1)N(Cc1ccc3ccccc3c1)C(=O)C(C)S2 (stereo not drawn),7.9µM*,-17%,-20%,?,i,?,21µM*,4%,-11%,3%
COc1ccc(C2C(C#N)=C(N)N(Nc3ccccc3)C3=C2C(=O)CC(C)(C)C3)cc1C (stereo not drawn),11µM*,-1%,-23%,i,i,i,21µM*,-25%,?,21%
CCN1CCN(Cc2ccc(NC(=O)c3cc(NC(=O)c4cncc(-c5ccc(C#N)cc5)c4)cc(OC)c3)cc2C(F)(F)F)CC1,5.6µM*,2µM*!,25µM*!,i,16µM*,?,?,16µM*,26µM*,?
CCN(CC)C(=O)[C@H]1C[C@H](CC(=O)NC/C=C(\C)CCC=C(C)C)C(=O)N2CCc3c([nH]c4cc(-c5ccco5)ccc34)[C@]12C,8.9µM*,-40%,?,?,?,?,?,?,13µM*,45%
Cc1ccc(S(=O)(=O)NCCNC(=O)c2ccccc2)cc1,-11%,-10%,-10%,i,i,i,nt,nt,nt,nt
O=[N+]([O-])c1ccc(S(=O)(=O)c2cccc(C(F)(F)F)c2)nc1,6.3µM*,13µM*,?,?,16µM*,?,3.7µM*,7.3µM*,2.6µM*,16µM*
Cc1ccc(N2CC(NC(=O)Cc3ccc(F)cc3)CC2=O)cc1C (stereo not drawn),-1%,0%,nt,nt,nt,nt,nt,nt,nt,nt

# Screens (PubChem)
